# ChEMBL document CHEMBL1157539, “Thousands of chemical starting points for antimalarial lead identification” (Nature, 2010)
# Assays:
# Type in all cases: functional
# [1] = tested on: Plasmodium falciparum; test: GSK_TCMDC: Inhibition of Plasmodium falciparum 3D7 in whole red blood cells, using parasite LDH activity as an index of growth. Test compounds present at 2uM
# [2] = tested on: Plasmodium falciparum; test: GSK_TCMDC: Inhibition of Plasmodium falciparum Dd2 in whole red blood cells, using parasite LDH activity as an index of growth. Test compounds present at 2uM
# [3] = tested on: HepG2; test: GSK_TCMDC: Percent inhibition of human HepG2 cell line. Test compounds present at 10uM.
smiles,measurement,setting,value
O=C(C=Cc1ccc(Cl)c(Cl)c1)NCCCCCN1CCC(CCNC(=O)c2sc3ccccc3c2Cl)CC1,Inhibition,[1],88%
same,Inhibition,[2],6%
same,Inhibition,[3],27%
CCNS(=O)(=O)c1ccc(Oc2ccc([N+](=O)[O-])cc2)cc1,Inhibition,[1],94%
same,Inhibition,[2],85%
same,Inhibition,[3],1%
N=C(N)Nc1nc(-c2cccc(NC(=O)NCC(c3ccccc3)c3ccccc3)c2)cs1,Inhibition,[1],100%
same,Inhibition,[2],87%
same,Inhibition,[3],0%
Cc1cc(N)c2cc(NC(=O)c3cccc(C(=O)Nc4ccc5nc(C)cc(N)c5c4)c3)ccc2n1.Cl,Inhibition,[1],94%
same,Inhibition,[2],92%
same,Inhibition,[3],9%
COc1cc(CNc2ccc(N3CCCC3)cc2)cc(Cl)c1OC,Inhibition,[1],100%
same,Inhibition,[2],94%
same,Inhibition,[3],41%
COC(=O)Nc1cc(C(F)(F)F)ccc1N1CCC(CNS(=O)(=O)c2ccc(OC)cc2)CC1,Inhibition,[1],99%
same,Inhibition,[2],95%
same,Inhibition,[3],13%
Cc1ccc(CN2CCN(c3cc4c(cc3Cl)CCN4C(=O)Cc3ccc(NC(=O)c4ccc(C(F)(F)F)cc4)cc3)CC2)cc1,Inhibition,[1],88%
same,Inhibition,[2],0%
same,Inhibition,[3],15%
O=C(Nc1ccc2ccccc2c1)c1ccc(CN2CCC(Cc3ccccc3)CC2)cc1,Inhibition,[1],95%
same,Inhibition,[2],10%
same,Inhibition,[3],38%
Cl.Oc1cccc(Nc2ccnc3cc(-c4ccncc4)ccc23)c1,Inhibition,[1],100%
same,Inhibition,[2],99%
same,Inhibition,[3],8%
Fc1ccc2[nH]c(-c3ccc(-c4ccc(CN5CCN(CCN6CCOCC6)CC5)cc4)s3)nc2c1.O=C(O)C(F)(F)F,Inhibition,[1],99%
same,Inhibition,[2],98%
same,Inhibition,[3],39%
Cc1cc(NC(=O)c2cccs2)ccc1OC1CCN(Cc2ccc(F)cc2)CC1.O=C(O)C(F)(F)F,Inhibition,[1],94%
same,Inhibition,[2],92%
same,Inhibition,[3],7%
Cc1cccc2nc(-c3ccc(-c4cccc(CN5CCCC5CN)c4)s3)[nH]c12.O=C(O)C(F)(F)F (stereo not drawn),Inhibition,[1],91%
same,Inhibition,[2],45%
same,Inhibition,[3],20%
CCCNCc1ccc(-c2ccc(CN(CCOC)C(=O)c3cccc(C#N)c3)cc2)nc1.O=C(O)C(F)(F)F,Inhibition,[1],84%
same,Inhibition,[2],14%
same,Inhibition,[3],0%
Cc1cc(C2CCN(CCCCNC(=O)c3ccc(NC(=O)c4ccc(Cl)cc4)cc3)CC2)c(C)cc1OCc1ccncc1.Cl,Inhibition,[1],100%
same,Inhibition,[2],92%
same,Inhibition,[3],33%
Cc1nc(-c2cccc3c(NC(=O)Nc4ccc5nccc(N6CCN(C)CC6)c5c4)cccc23)no1.Cl,Inhibition,[1],100%
same,Inhibition,[2],84%
same,Inhibition,[3],0%
COc1ccc(C(=O)CCC(=O)N(Cc2ccc(-c3ccc(CNCCc4ccc(S(C)(=O)=O)cc4)cn3)cc2)C(C)CN(C)C)cc1F.O=C(O)C(F)(F)F (stereo not drawn),Inhibition,[1],98%
same,Inhibition,[2],85%
same,Inhibition,[3],13%
CCOc1cc[nH]c(=O)n1,Inhibition,[1],97%
same,Inhibition,[2],95%
same,Inhibition,[3],0%
Cc1nnsc1C(=O)Nc1ccc(-c2ccc(-c3nc4cccc(C)c4[nH]3)s2)cc1,Inhibition,[1],100%
same,Inhibition,[2],61%
same,Inhibition,[3],63%
O=C(NCc1cccc(C(F)(F)F)c1)[C@@H]1CCCN1C(=O)c1ccc(O)c(-c2ccc(Cl)c(Cl)c2)c1,Inhibition,[1],99%
same,Inhibition,[2],97%
same,Inhibition,[3],0%
O=C(/C=C/c1ccc(Cl)c(Cl)c1)NCCCCCN1CCC(NC(=S)Nc2ccc(Cl)c(Cl)c2)CC1,Inhibition,[1],99%
same,Inhibition,[2],65%
same,Inhibition,[3],29%
CN1CCC(NCc2ccc(-c3ccc(Cl)cc3)cc2)CC1,Inhibition,[1],99%
same,Inhibition,[2],43%
same,Inhibition,[3],50%
COc1ccc(N(c2nc(-c3cc(Cl)ccc3Cl)cs2)C2CCNC2)cc1.O=C(O)C(F)(F)F (stereo not drawn),Inhibition,[1],95%
same,Inhibition,[2],9%
same,Inhibition,[3],21%
Cc1cc(O)c(-c2cccc(Oc3ccc(Cl)cc3)c2)c(C)n1,Inhibition,[1],96%
same,Inhibition,[2],95%
same,Inhibition,[3],0%
COc1ccc2nccc([C@@H](O)CN3CCC(NC(=O)C(c4cc5ccccc5s4)N4CC(C)OC(C)C4)CC3)c2c1 (stereo partly drawn),Inhibition,[1],93%
same,Inhibition,[2],44%
same,Inhibition,[3],12%
Cc1cc(NC2CCN(CC3CCCCC3)CC2)nc(Nc2ccccc2Cl)n1,Inhibition,[1],100%
same,Inhibition,[2],31%
same,Inhibition,[3],28%
CC(C)[C@H](NC(=O)c1ccc(O)c(-c2ccc(Cl)c(Cl)c2)c1)C(=O)NCCN1CCCCC1,Inhibition,[1],99%
same,Inhibition,[2],98%
same,Inhibition,[3],0%
CC(C)(CNCc1ccc(OC(F)(F)F)cc1)c1nc(-c2ccc(Cl)c(O)c2)c(-c2ccncc2)[nH]1.Cl,Inhibition,[1],100%
same,Inhibition,[2],99%
same,Inhibition,[3],38%
CCN1CCC(N(Cc2ccc(-c3ccc(C(F)(F)F)cc3)cc2)C(=O)Cn2c(CCc3cccc(F)c3F)cc(=O)c3ccccc32)CC1.O=C(O)C(O)C(O)C(=O)O,Inhibition,[1],94%
same,Inhibition,[2],94%
same,Inhibition,[3],100%
COc1ccc(CC2(CO)CCN(Cc3ccc(O)c(Cl)c3)CC2)cc1,Inhibition,[1],98%
same,Inhibition,[2],14%
same,Inhibition,[3],0%
c1ccc(CCNc2ncnc3c2[nH]c2ccccc23)cc1,Inhibition,[1],95%
same,Inhibition,[2],94%
same,Inhibition,[3],50%
COc1cc(CN2CCC(NC(=O)[C@H](Cc3ccccc3)NC(=O)Nc3ccc(Oc4ccccc4)cc3)C2)ccc1O (stereo partly drawn),Inhibition,[1],92%
same,Inhibition,[2],0%
same,Inhibition,[3],10%
